Screens (PubChem)
An excerpt weighted towards active compounds, which were near 4% of everything screened.
CF NFkB inh – inhibitors of PAF-induced NF-kB signaling, primary screen, cell-based, GFP fluorescence, uHTS. 0.86% of 360,000 active. inhibition, % at 5 µM. KKLEB NF-kB-GFP reporter, GFP fluorescence overnight;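 active means at least 50% inhibition at 5 µM, scaled per plate between neutral and stimulator controls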;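 further: PAF is a Pseudomonas aeruginosa culture filtrate used as stimulus; plate controls were PAF-stimulated DMSO wells for no effect and unstimulated DMSO wells for full effect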
TROY NFkB inh – inhibitors of TROY-driven NF-kB signaling, primary screen, Q293 LMP1-TROYcd cells, NF-kB luciferase, uHTS | AID 1347056, 2019 | Q293 LMP1-TROYcd NF-kB luciferase reporter, 4 h | inhibition, % at 10 µM | 0.98% of 360,000 active;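 active means compounds whose plate-normalised and pattern-corrected inhibition of the luciferase reporter signal at the single screening dose is 50% or more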
Peg3 promoter – Peg3 promoter-driven luciferase inhibitors, primary screen, cell-based, HeLa, luciferase luminescence. HeLa PEG-Prom luciferase reporter, overnight. inhibition, % at 20 µM. 1.7% of 360,000 active;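 active means inhibition of at least 50% at 20 µM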
HIF-2a block – HIF-2a reporter inhibitors, primary screen, luminescence, 786-0 RCC cells | AID 624352, 2012 | 0.72% of 360,000 active | inhibition, % at 18.8 µM | 786-0 RCC cells HIF-2a reporter, luciferase luminescence, overnight;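 active means inhibition of the luminescence signal of 40% or more relative to plate controls, in a single-dose primary screen at 18.75 µM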
KKLEB tox – cytotoxicity in KKLEB CF airway cells, primary screen, cytotoxicity control for CF NF-kB inhibitor project, cell-based, uHTS, fluorescence assay plates. KKLEB CF airway cells viability, ATPlite luminescence, overnight; stronger effect = lower value; cells stimulated with P. aeruginosa culture filtrate. activity change (cytotoxicity), % at 5 µM. 0.36% of 360,000 active. AID 602141, 2011;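 active means corrected activity change at or below -50% at 5 µM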
TWEAK-Fn14 inh – inhibitors of TWEAK-Fn14 signaling, primary screen, luciferase reporter cells, uHTS; TWEAK-stimulated Fn14 reporter cells, luciferase luminescence, 8 h; inhibition, % at 10 µM; 2% of 360,000 active; in the data active means inhibition above about 50%
* hit, by the source's call.

What do the screens show for `COC(=O)c1cc(=O)n(Cc2ccc3c(c2)OCO3)c(=Nc2ccc(F)cc2)s1`?
CF NFkB inh: 28.4; TROY NFkB inh: 21.5; Peg3 promoter: 51.5*; HIF-2a block: 0.3; KKLEB tox: -7.8; TWEAK-Fn14 inh: 41.7

Results for Cc1ccc(/C=C/C(=O)c2c(C)cc(C)[nH]c2=O)cc1 ?
CF NFkB inh: 38.1; TROY NFkB inh: 37.4; Peg3 promoter: 47.8; HIF-2a block: 27.0; KKLEB tox: 2.6; TWEAK-Fn14 inh: 86.0*

Results for CC(=O)C1CCC2C3CCC4=CC(=O)CCC4(C)C3C(O)CC12C (configuration not stated) ?
CF NFkB inh: 3.9; TROY NFkB inh: 6.4; Peg3 promoter: 1.8; HIF-2a block: 7.0; KKLEB tox: -2.2; TWEAK-Fn14 inh: -29.6

What do the screens show for `Cc1c(C(=O)NCC2COc3ccccc3O2)oc2ccc(S(=O)(=O)N3CCOCC3)cc12` (configuration not stated)?
CF NFkB inh: -3.9; TROY NFkB inh: 28.3; Peg3 promoter: 72.9*; HIF-2a block: 3.5; KKLEB tox: -21.4; TWEAK-Fn14 inh: 57.4*

How did CC(C)N1C/C(=C/c2cccnc2)C(=O)/C(=C/c2cccnc2)C1 do in these assays?
CF NFkB inh: -49.2; TROY NFkB inh: -9.0; Peg3 promoter: 26.1; HIF-2a block: 22.8; KKLEB tox: 13.3; TWEAK-Fn14 inh: -10.9

How did CCC1CCCCN1CC(=O)c1c(C)[nH]c2ccc(OC)cc12 (configuration not stated) do in these assays?
CF NFkB inh: 3.5; TROY NFkB inh: -3.4; Peg3 promoter: -8.6; HIF-2a block: 11.6; KKLEB tox: -9.3; TWEAK-Fn14 inh: 84.9*

What do the screens show for `COc1ccc(C(=O)Nn2c(SCC(=O)NC3CCCC3)nc3ccccc3c2=O)cc1`?
CF NFkB inh: -1.8; TROY NFkB inh: 78.5*; Peg3 promoter: -30.9; HIF-2a block: 5.6; KKLEB tox: 17.1; TWEAK-Fn14 inh: 78.5*

Results for CCc1nc2ccc(C(=O)NCCCN(C)C)cn2c1N(C)CCCc1ccccc1 ?
CF NFkB inh: 8.5; TROY NFkB inh: -13.9; Peg3 promoter: 52.7*; HIF-2a block: 0.3; KKLEB tox: -9.7; TWEAK-Fn14 inh: -26.0

Results for CCOC1=CC2=C(C(=O)C(Cl)=CC2=O)[C@@H]2CN(S(=O)(=O)c3ccc(C)cc3)[C@@H](c3ccccc3)[C@H]12 ?
CF NFkB inh: -15.5; TROY NFkB inh: 11.7; Peg3 promoter: 48.8; HIF-2a block: 57.2*; KKLEB tox: -16.1; TWEAK-Fn14 inh: 43.0

Results for CC(C)Cc1nnc(NC(=O)C2CC(=O)N(Cc3ccccc3)C2)s1 (configuration not stated) ?
CF NFkB inh: -8.4; TROY NFkB inh: 7.6; Peg3 promoter: 9.4; HIF-2a block: 22.5; KKLEB tox: 2.6; TWEAK-Fn14 inh: -2.2

How did COc1ccc(Oc2c(Cl)cnn(-c3ccc(C)cc3)c2=O)cc1 do in these assays?
CF NFkB inh: -4.2; TROY NFkB inh: -47.1; Peg3 promoter: 7.4; HIF-2a block: -5.5; KKLEB tox: 0.0; TWEAK-Fn14 inh: 4.5

Results for NS(=O)(=O)c1cccc(NC(=O)CNC(=O)CC23CC4CC(CC(C4)C2)C3)c1 ?
CF NFkB inh: -18.5; TROY NFkB inh: 52.3*; Peg3 promoter: 2.7; HIF-2a block: 17.9; KKLEB tox: -4.6; TWEAK-Fn14 inh: -1.2

Results for COc1ccc(-c2nc(-c3cccs3)no2)cc1 ?
CF NFkB inh: -1.8; TROY NFkB inh: 58.3*; Peg3 promoter: 10.6; HIF-2a block: 28.5; KKLEB tox: -17.5; TWEAK-Fn14 inh: 86.1*

Results for CN(C)S(=O)(=O)N1CCC(Oc2cccc(C(=O)NCCC3=CCCCC3)c2)CC1 ?
CF NFkB inh: -13.4; TROY NFkB inh: 37.4; Peg3 promoter: -6.1; HIF-2a block: -59.5; KKLEB tox: 11.5; TWEAK-Fn14 inh: 50.4*

Results for COc1cc(OC)c2c(-c3cccc(-c4ccc(N(C)C)cc4)c3)cc(=O)oc2c1 ?
CF NFkB inh: 32.7; TROY NFkB inh: 44.3; Peg3 promoter: -31.4; HIF-2a block: -19.4; KKLEB tox: 4.8; TWEAK-Fn14 inh: 52.4*

Results for CCCCn1c(N)c(N(CCOC)C(=O)c2cc3c(s2)CCC3)c(=O)[nH]c1=O ?
CF NFkB inh: -16.4; TROY NFkB inh: 11.1; Peg3 promoter: -10.8; HIF-2a block: 4.2; KKLEB tox: 0.9; TWEAK-Fn14 inh: -6.0

What do the screens show for `C=C1CC[C@@H]2[C@](C)(CCC[C@@]2(C)/C=C/[C@@H](O)C(C)(C)O)[C@H]1CC(=O)NCCS(=O)(=O)O`?
CF NFkB inh: -16.0; TROY NFkB inh: -1.6; Peg3 promoter: -9.9; HIF-2a block: 13.5; KKLEB tox: 16.1; TWEAK-Fn14 inh: 12.1

Results for COc1ccc(C(=O)Nn2c(C)nc3ccccc3c2=O)cc1Br ?
CF NFkB inh: -17.4; TROY NFkB inh: -29.1; Peg3 promoter: 19.9; HIF-2a block: 13.4; KKLEB tox: 5.3; TWEAK-Fn14 inh: 5.1

Results for O=C(Nc1cccc(C(F)(F)F)c1)c1csc(-c2ccncc2)n1 ?
CF NFkB inh: -31.9; TROY NFkB inh: -5.2; Peg3 promoter: -27.7; HIF-2a block: -35.6; KKLEB tox: 1.7; TWEAK-Fn14 inh: -37.4

What do the screens show for `COc1ccc(-c2cn3cc(C)ccc3n2)cc1F`?
CF NFkB inh: -11.2; TROY NFkB inh: 61.1*; Peg3 promoter: -2.4; HIF-2a block: -16.0; KKLEB tox: -27.2; TWEAK-Fn14 inh: 76.5*

How did O=c1[nH]c(CN2CCN(S(=O)(=O)/C=C/c3ccccc3)CC2)nc2ccccc12 do in these assays?
CF NFkB inh: -2.5; TROY NFkB inh: 2.8; Peg3 promoter: 0.7; HIF-2a block: 12.8; KKLEB tox: -3.8; TWEAK-Fn14 inh: 18.7

How did CC(C)(C)NC(=O)C(c1ccccc1F)n1c(=O)c(-c2cc3ccccc3[nH]2)nc2ccccc21 (configuration not stated) do in these assays?
HIF-2a block: -49.7

How did O=C(CSc1nc(-c2ccccc2)c(-c2ccccc2)o1)N1CCCCC1 do in these assays?
CF NFkB inh: 37.5; TROY NFkB inh: -6.3; Peg3 promoter: 21.7; HIF-2a block: -5.3; KKLEB tox: -11.5; TWEAK-Fn14 inh: -25.2

Results for Cc1nnc(NC(=O)c2cccc(S(=O)(=O)N3CCc4ccccc43)c2)s1 ?
CF NFkB inh: -1.3; Peg3 promoter: 15.7; HIF-2a block: 19.1; KKLEB tox: 1.8; TWEAK-Fn14 inh: 13.4

How did Fc1ccccc1Cn1nnc(-c2ccc3c(c2)OCO3)n1 do in these assays?
CF NFkB inh: -2.8; TROY NFkB inh: 52.7*; Peg3 promoter: -312.6; HIF-2a block: -159.9; KKLEB tox: -13.9; TWEAK-Fn14 inh: 16.0

Results for COC(=O)c1ccccc1NC(=S)NC(NC(=O)c1ccco1)C(Cl)(Cl)Cl (configuration not stated) ?
CF NFkB inh: -11.0; TROY NFkB inh: -5.7; Peg3 promoter: -3.9; HIF-2a block: -7.1; KKLEB tox: 8.3; TWEAK-Fn14 inh: 9.5
